Laboratory results as given in ChEMBL document CHEMBL3988442, “University of Dundee, Small-Polar-MMV Screening Library” (2021).

What follows are compounds tested against AMP-activated protein kinase, AMPK (Homo sapiens) (UniProt P54646+O43741+P54619+Q9UGJ0+Q9Y478+Q13131+Q9UGI9) (assay: AMP-dependent Kinase enzyme assay. An in vitro enzyme assay that detects ADP turnover that is directly proportional to AMPK activity. This uses naive AMPK that is activated during the assay with MK-8722). Settings: 30 µM.
Assay type: functional
Set-up: scale not given: direction of the effect not stated beside the values

| SMILES | Percent Effect [%] |
| --- | --- |
| C=C(C)CN(CC)C(=O)Nc1ccccc1CN(C)C(C)=O | -1.91 |
| CCCn1nc(C)c(CN2CC3(CCOC3)CCC2=O)c1C (stereo not given) | 1.7 |
| CNC(=O)C1CCCN(C(=O)c2cncs2)C1 (stereo not given) | 4.55 |
| CNS(=O)(=O)c1ccc(CN2CCN3CCNC(=O)C3C2)cc1 (stereo not given) | -3.21 |
| COc1cc(F)ccc1NC(=O)NCCNC(=O)OC(C)(C)C | -6.81 |
| Cc1ccc(C(C)NC(=O)N2CCCN(CC(F)F)CC2)s1 (stereo not given) | -1.15 |
| CCC[C@@H]1CN(Cc2cnc3c(S(C)(=O)=O)cnn3c2)C[C@H]1N(C)C | -10.1 |
| Cc1nccn1CCN(C)C(=O)c1cn(-c2ccccc2)nn1 | -5.19 |
| CN1CCC(NC(=O)c2cc(F)cc(Cl)c2O)C1=O (stereo not given) | 11.4 |
| COC[C@]1(O)CCN(c2cc(N3CCOCC3)ncn2)CC1(C)C | -1.8 |
| O=C(c1coc(-c2ccccc2)n1)N1CCCCC1 | 0.702 |
| Cn1ccnc1-c1cn(CCc2nnc(N)s2)nn1 | -14.9 |
| COc1ccc(O)c(C(=O)NCC2CCCN(C3CCOCC3)C2)c1 (stereo not given) | 12.5 |
| Cc1nn(C)c(C)c1CC(=O)NCC1(C(N)=O)CCOCC1 | -4.43 |
| CC(C)c1cc(C(=O)N[C@@H]2CC[C@@H](Oc3ccccc3)[C@@H]2O)on1 | 16.6 |
| Cc1nc(C(C)C)sc1C(C)N(C)C(=O)c1ccc(=O)n(C)c1 (stereo not given) | 5.47 |
| CCNC(=O)c1ccnc(N2CCCC(COc3ccccc3C)C2)c1 (stereo not given) | -0.143 |
| CN(Cc1ccccc1)c1cnn(CC2COCCO2)c(=O)c1 (stereo not given) | 10.8 |
| CC(=O)N1CCCC(C(=O)NCCc2ccc(F)c(Br)c2)C1 (stereo not given) | 9.28 |
| CCN(CC)C(CNC(=O)c1cccnc1-n1cncn1)c1ccsc1 (stereo not given) | 5 |

| SMILES | Percent Effect [%] |
| --- | --- |
| CC(=O)N1CCC(Cc2ccc(-c3ccnn3C)nc2)CC1 | -2.26 |
| CN1CCN(C(=O)C2(S(C)(=O)=O)CCCC2)Cc2ccccc21 | -2.88 |
| CN(Cc1cn(CC2CCNCC2)nn1)CC1CCCCO1 (stereo not given) | 7.46 |
| Cc1cc(C)c2[nH]c(C(=O)NCCN3CCOC3=O)c(C)c2c1 | 16.4 |
| COc1ccc2c(c1)Cc1c-2nc(N)c(C#N)c1C1CCOC1 (stereo not given) | -32.8 |
| CCc1ccc(C(=O)N2CCCCC2CNS(C)(=O)=O)o1 (stereo not given) | -5.12 |
| O=C(Nc1cn[nH]c1)NC1CCN(c2ccccc2OC(F)F)C1 (stereo not given) | -1.4 |
| Cc1noc(C)c1C(=O)N[C@@H]1CCC[C@@H](Oc2ccccc2)[C@@H]1O | 19.1 |
| CC1(C)O[C@@](C)([C@H]2CC3(CCN(c4ncccn4)CC3)CO2)CC[C@@H]1O | 7.88 |
| COc1ccc(CCCC(=O)N2CCCC(n3cncn3)C2)cc1 (stereo not given) | 4.51 |
| CCc1cc(N2CCC(NCCc3ccc(C)o3)CC2)nc(C)n1 | 5.69 |
| CN(CCc1ccncc1)Cc1c(C2CCCC2)[nH]c2ncccc12 | 9.38 |
| Nc1nccnc1C(=O)NC1CCN(Cc2ccccc2)C1 (stereo not given) | 7.89 |
| COCc1ncc(CN2CCC3(CCNCC3)CC2)cn1 | -3.83 |
| COCC[C@]1(O)CCN(CC(=O)NCc2ccccn2)C[C@H]1C | 9.06 |
| CC(OCC1CC1)C(=O)NCCC(=O)Nc1ccccn1 (stereo not given) | 12.4 |
| CCNC(=O)[C@@H]1C[C@H](N)CN1c1cc(C(F)(F)F)nc(N(C)C)n1 | -12 |
| O=C(NC1CCCC1)c1cc(Cn2cnc3ccccc32)on1 | 0.401 |
| CC(=O)N[C@H]1CCO[C@@H](c2cccc(NC(=O)c3ccc(=O)[nH]n3)c2)C1 | 14.1 |
| CSc1ncccc1C(=O)NC(C)c1cccc(N2CCOC2=O)c1 (stereo not given) | -0.0368 |
